# In PubChem BioAssay AID624255 (Broad Institute, 2012):
# In all, about 77,000 compounds went through this assay and about 4,600 (6%) were called active. Inconclusive results (about 1%) are left out. The sample as a whole holds a higher share of actives than the screen did. Values without a mark were called inactive.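 Rule for the calls: active = mean inhibition above about 93%, with at least 55% of replicates each passing it (limit read from the data, passing the limit was not always enough); inconclusive = only one of those two conditions holds; inactive = neither condition holds.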
# Assay: T. cruzi intracellular proliferation inhibitors, primary screen, cell-based, beta-gal Tulahuen parasites, NIH3T3 host, luminescence (AID 624255)
# Details: T. cruzi beta-gal in NIH3T3, GalScreen luminescence, 90 h; at 8.34 µM; stronger effect = higher value
row,Compound,inhibition
1,C[C@H]1CN([C@@H](C)CO)C(=O)CCCn2nncc2CO[C@H]1CN(C)Cc1ccccc1,-4.75%
2,COc1ccccc1CNC(=O)C[C@@H]1CC[C@H](NC(=O)CN(C)C)[C@@H](CO)O1,18.4%
3,CN(C)CCCNC(=O)C[C@H]1CC[C@H]2[C@@H](COC[C@H](O)CN2C(=O)c2ccncc2)O1,-84.6%
4,O=C(C[C@@H]1CC[C@@H]2[C@H](COC[C@H](O)CN2S(=O)(=O)c2ccc(Cl)cc2)O1)N[C@@H]1CCN(Cc2ccccc2)C1,43.9%
5,Cc1ccc(-c2cnc3c(c2)C(=O)N([C@H](C)CO)C[C@@H](C)[C@H](CN(C)Cc2ccccc2C(=O)O)O3)cc1,-6.32%
6,CCS(=O)(=O)N1CCCCN2[C@@H](CO)[C@@H](c3ccc(-c4ccccc4)cc3)[C@@H]2C1,93.7% (active)
7,C[C@H](CO)N1C[C@H](C)[C@H](CN(C)Cc2ccccc2)OCCCC[C@H](C)Oc2ccc(NC(=O)c3ccccc3)cc2C1=O,71.5%
8,CS(=O)(=O)N1CCCCN2[C@H](CO)[C@H](c3ccc(-c4cccc(C#N)c4)cc3)[C@H]2C1,74.2%
9,COc1ccccc1-c1ccc2c(c1)O[C@H](CN(C)S(=O)(=O)c1ccc(C)cc1)[C@@H](C)CN([C@H](C)CO)S2(=O)=O,124% (active)
10,C[C@H](CO)N1C[C@H](C)[C@H](CN(C)S(=O)(=O)c2ccccc2)Oc2ncc(-c3cccc(C(F)(F)F)c3)cc2C1=O,118% (active)
11,CN1C(=O)c2cc(NC(=O)Nc3ccccc3Cl)ccc2OC[C@H]2O[C@@H](CC(=O)O)CC[C@H]21,15.3%
12,C[C@@H]1CN([C@H](C)CO)C(=O)c2cc(NC(=O)Nc3cccc4ccccc34)ccc2O[C@H]1CN(C)C(=O)Nc1ccccc1,45.7%
13,C[C@@H]1CCCCO[C@H](CN(C)C(=O)Nc2ccc(C(F)(F)F)cc2)[C@@H](C)CN([C@@H](C)CO)C(=O)c2cc(NC(=O)Nc3cccc4ccccc34)ccc2O1,87.4%
14,COc1ccc(NC(=O)N(C)C[C@@H]2Oc3c(NC(=O)NC4CCCCC4)cccc3C(=O)N([C@@H](C)CO)C[C@@H]2C)cc1,99.3% (active)
15,COCC#Cc1ccc2c(c1)O[C@@H](CN(C)Cc1cccnc1)[C@@H](C)CN([C@H](C)CO)S2(=O)=O,70%
16,CCNC(=O)C[C@H]1CC[C@@H](NC(=O)C2CCOCC2)[C@@H](CO)O1,40%
17,C[C@@H]1CN([C@@H](C)CO)S(=O)(=O)c2ccc(C#Cc3ccc(F)cc3)cc2O[C@@H]1CN(C)CC1CC1,11.3%
18,C[C@@H]1CN([C@@H](C)CO)C(=O)c2cc(NC(=O)Nc3ccc4c(c3)OCO4)ccc2O[C@@H](C)CCCCO[C@@H]1CN(C)C(=O)Nc1ccc2c(c1)OCO2,-7.76%
19,CC(=O)N(C)C[C@H]1Oc2cc(C#CCN(C)C)ccc2S(=O)(=O)N([C@@H](C)CO)C[C@@H]1C,106% (active)
20,Cc1ccccc1-c1ccc2c(c1)O[C@H](CN(C)C)[C@@H](C)CN([C@H](C)CO)S2(=O)=O,30%
21,COc1cccc(NC(=O)N(C)C[C@H]2OCc3ccccc3-c3ccccc3C(=O)N([C@H](C)CO)C[C@@H]2C)c1,-8.4%

row,Compound,inhibition
1,COc1ccc(S(=O)(=O)N2CCCCN3[C@H](C2)[C@H](c2ccc(C#CCC(C)C)cc2)[C@@H]3CO)cc1,103% (active)
2,COc1ccccc1C#Cc1ccc([C@@H]2[C@@H](CO)N3CCCCN(S(C)(=O)=O)C[C@@H]23)cc1,77.3%
3,CC(C)CC#Cc1ccc2c(c1)O[C@H](CN(C)Cc1ccncc1)[C@H](C)CN([C@H](C)CO)S2(=O)=O,118% (active)
4,CC(C)C#Cc1ccc([C@H]2[C@@H](CO)N3CCCCN(C(=O)Nc4ccccc4)C[C@H]23)cc1,49.6%
5,CCCN(C)C[C@@H]1Oc2cc(C#CCc3ccccc3)ccc2S(=O)(=O)N([C@H](C)CO)C[C@@H]1C,80.1%
6,CCC(=O)N1C[C@@H](C)[C@H](OC)CN(C)C(=O)c2ccc(NC(=O)Nc3ccccc3)cc2OC[C@@H]1C,13.5%
7,CCNC(=O)Nc1ccc2c(c1)C(=O)N(C)[C@@H]1CC[C@@H](CC(=O)NCCOC)O[C@@H]1CO2,4.1%
8,Cc1noc(C)c1NC(=O)N(C)C[C@H]1OCCCC[C@H](C)Oc2ccc(NC(=O)Nc3ccccc3)cc2C(=O)N([C@H](C)CO)C[C@@H]1C,-11.2%
9,C[C@H](CO)N1C[C@H](C)[C@@H](CN(C)Cc2ccccc2)Oc2ccc(NC(=O)Nc3ccc4c(c3)OCO4)cc2C1=O,8.73%
10,C[C@@H]1CN([C@H](C)CO)C(=O)c2cc(NS(=O)(=O)c3cccs3)ccc2O[C@@H](C)CCCCO[C@@H]1CN(C)S(=O)(=O)c1cccs1,-40.5%
11,COc1cccc(-c2cnc3c(c2)C(=O)N([C@H](C)CO)C[C@H](C)[C@H](CN(C)S(=O)(=O)c2cccc(F)c2)O3)c1,62.3%
12,O=S(=O)(Cc1ccccc1)N1CCCCN2[C@H](CO)[C@@H](c3ccc(-c4cncnc4)cc3)[C@H]2C1,91%
13,C[C@H](CO)N1C[C@H](C)[C@@H](CN(C)C(=O)Nc2ccnc(N3CCOCC3)c2)OCc2ccccc2-c2ccccc2C1=O,113% (active)
14,CNC(=O)C[C@H]1CC[C@@H]2[C@H](COc3ccc(NC(=O)Nc4cccc(F)c4)cc3C(=O)N2C)O1,14.8%
15,CCC(=O)Nc1ccc2c(c1)C(=O)N(C)[C@H]1CC[C@H](CC(=O)NC3Cc4ccccc4C3)O[C@H]1CO2,37.2%
16,CCCNC(=O)C[C@H]1CC[C@@H]2[C@H](COC[C@H](O)CN2S(=O)(=O)c2ccccc2F)O1,11.7%
17,CCCC#Cc1ccc([C@@H]2[C@H](CO)N3CCCCN(S(=O)(=O)c4ccccc4F)C[C@@H]23)cc1,37.8%
18,C[C@@H]1CN([C@@H](C)CO)C(=O)c2cc(NC(=O)Nc3cccc4ccccc34)ccc2O[C@@H](C)CCCCO[C@H]1CN(C)Cc1ccccc1,112% (active)
19,CCCC(=O)Nc1ccc2c(c1)OC[C@H](C)N(CCC)C[C@@H](C)[C@@H](OC)CN(C)C2=O,-74.1%
20,CC(=O)NC[C@H]1[C@H](c2ccc(C3=CCCCC3)cc2)[C@@H](CO)N1C(=O)NC(C)C,21.7%
21,C[C@@H]1CN([C@@H](C)CO)S(=O)(=O)c2ccc(C#CCN(C)C)cc2O[C@@H]1CN(C)C(=O)CC1CC1,27.9%

row,Compound,inhibition
1,O=C(C[C@@H]1CC[C@@H]2[C@H](COC[C@@H](O)CN2S(=O)(=O)c2ccccc2)O1)NCC1CCCCC1,34.1%
2,COCC#Cc1ccc([C@@H]2[C@H](CO)N3CCCCN(C(=O)CN(C)C)C[C@@H]23)cc1,107% (active)
3,CC(=O)NC[C@@H]1[C@@H](c2ccc(-c3ccccc3F)cc2)[C@@H](CO)N1C(=O)C1CC1,108% (active)
4,CC(C)NC(=O)N1[C@H](C#N)[C@H](c2ccc(C#CC3CCCCC3)cc2)[C@H]1CO,107% (active)
5,O=C(c1cccc(F)c1)N1CCCCN2[C@@H](CO)[C@H](c3ccc(-c4cncnc4)cc3)[C@@H]2C1,83.5%
6,Cc1ccc(S(=O)(=O)N2C[C@H](O)COC[C@@H]3O[C@@H](CC(=O)NCC4CCCCC4)CC[C@H]32)cc1,5.15%
7,CCC(=O)Nc1ccc2c(c1)OC[C@H](C)N(Cc1ccccc1OC)C[C@@H](C)[C@@H](OC)CN(C)C2=O,32.5%
8,CC(C)NC(=O)Nc1ccc2c(c1)C(=O)N([C@@H](C)CO)C[C@@H](C)[C@@H](CN(C)S(=O)(=O)c1ccc(F)cc1)OCCCC[C@H](C)O2,-55.2%
9,COc1ccc(NC(=O)N(C)C[C@@H]2OCCCC[C@@H](C)Oc3ccc(NS(=O)(=O)c4cn(C)cn4)cc3C(=O)N([C@@H](C)CO)C[C@H]2C)cc1,18.4%
10,C[C@@H]1CN([C@H](C)CO)C(=O)c2cc(NC(=O)Nc3ccccc3)ccc2O[C@@H]1CN(C)Cc1ccc(Cl)c(Cl)c1,-114%
11,COCC(=O)N1CCCCN2[C@H](CO)[C@H](c3ccc(C#Cc4ccc(OC)cc4)cc3)[C@H]2C1,72.8%
12,COc1ccc(C#Cc2ccc3c(c2)O[C@@H](CN(C)C(=O)Nc2cccc(OC)c2)[C@H](C)CN([C@H](C)CO)S3(=O)=O)cc1,73.3%
13,O=C(C[C@H]1C[C@H]2c3cc(NC(=O)C4CCOCC4)ccc3O[C@H]2[C@@H](CO)O1)NCC1CC1,-5.99%
14,COCC(=O)Nc1ccc2c(c1)C(=O)N(C)C[C@@H](OC)[C@H](C)CN(C(=O)CC1CC1)[C@H](C)CO2,34.9%
15,COc1ccccc1-c1ccc2c(c1)[C@H]1[C@H](CCN1S(=O)(=O)c1ccccc1)[C@@H](CO)N2,77.3%
16,COc1ccc(NC(=O)N(C)C[C@@H]2OCCCC[C@H](C)Oc3ccc(NS(=O)(=O)c4c(C)noc4C)cc3C(=O)N([C@@H](C)CO)C[C@@H]2C)cc1,52.5%
17,COc1cccc(C#Cc2cnc3c(c2)C(=O)N([C@@H](C)CO)C[C@H](C)[C@@H](CN(C)C(C)=O)O3)c1,-12.9%
18,O=C(Nc1ccc(Cl)cc1)N1C[C@@H]2[C@H](c3ccccc31)[C@@H](CO)N2C(=O)c1cccnc1,-10.9%
19,C[C@@H]1CN([C@@H](C)CO)C(=O)c2cc(NC(=O)Nc3cccc4ccccc34)ccc2O[C@@H]1CN(C)Cc1ccc(-c2ccccc2)cc1,84.4%
20,Cc1cccc(-c2ccc([C@@H]3[C@H](CO)N4CCCCN(Cc5ccncc5)C[C@@H]34)cc2)c1,92%
